PPARg SRC-1 ag – PPARgamma-driven SRC-1 recruitment agonism | AID 631 | P37231 | PPARgamma-SRC-1 coactivator recruitment biochemical assay | actives 0.41% (n = 200,000) | activation, % at 8 µM; in the data active = activation above about 19%;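 note: 0% = DMSO and 100% = reference agonist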
SRC2 TRFRET art – flags TR-FRET format artefacts in PPARgamma SRC-2 recruitment agonist screen. TR-FRET artefact counter-screen; hits give high values. TR-FRET ratio at 8 µM. actives 0.4% (n = 200,000). AID 1049
PPARg SRC2 recr – PPARgamma-driven SRC-2 recruitment agonism; P37231; actives 0.34% (n = 200,000); AID 1032; PPARgamma LBD-SRC-2 recruitment, biochemical; activation, % at 8 µM; in the data active = activation above about 22%;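 note: 0% = vehicle and 100% = reference agonist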
SRC1 TRFRET art – TR-FRET artefact, counter-screen to PPARgamma/SRC-1 agonist assay | TR-FRET detection artefact counter-screen, emission ratio; hits give high values | TR-FRET ratio at 8 µM | actives 0.34% (n = 99,000) | AID 1051; in the data active = TR-FRET ratio above about 2300
SRC3 TRFRET art – flags TR-FRET format artefacts in PPARgamma SRC-3 recruitment agonist screen | TR-FRET artefact counter-screen, PPARgamma/SRC-3 format; hits give high values | TR-FRET ratio at 8 µM | actives 0.39% (n = 99,000)
PPARg SRC3 recr – promotes SRC-3 coactivator recruitment by human PPARgamma; actives 0.26% (n = 200,000); AID 731; P37231; activation, % at 8 µM; biochemical PPARgamma/SRC-3 coactivator recruitment assay; in the data active = activation above about 23%;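 note: 0% = DMSO and 100% = reference agonist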
PPARg SRC2 conf – confirmation of agonists of SRC-2 recruitment by human PPARgamma; actives 52% (n = 790); shares compounds with PPARg SRC3 recr; activation, % at 8 µM; biochemical SRC-2 recruitment by PPARgamma; in the data active = activation above about 22%;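 note: 0% = vehicle alone and 100% = reference agonist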
PPARg SRC1 conf – human PPARgamma SRC-1 recruitment agonism, confirmation; shares compounds with PPARg SRC3 recr; PPARgamma–SRC-1 coactivator recruitment biochemical assay; activation, % at 8 µM; actives 43% (n = 790); in the data active = activation above about 20%;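 note: 0% = vehicle wells and 100% = reference agonist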
PPARg SRC3 ag – human PPARgamma SRC-3 recruitment agonism, confirmation; actives 29% (n = 790); activation, % at 8 µM; shares compounds with PPARg SRC3 recr; biochemical PPARgamma-SRC-3 coactivator recruitment, agonist mode; in the data active = activation above about 24%;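 note: 0% = vehicle wells and 100% = reference agonist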
* = called active by the depositor; . = no result shown. The list is not random: actives were taken first. Their share in the collection is about 0.9%. Cut-off read from the data, not from the text of the source, unless noted: active = TR-FRET ratio above about 2000; inactive = the rest.

SMILES | PPARg SRC-1 ag | SRC2 TRFRET art | PPARg SRC2 recr | SRC1 TRFRET art | SRC3 TRFRET art | PPARg SRC3 recr | PPARg SRC2 conf | PPARg SRC1 conf | PPARg SRC3 ag
CC(=O)c1nc(N2C(=O)CC(Cc3cccc(C)c3)C2=O)sc1C (stereo not given) | 20* | 1783 | 10 | . | . | 20 | 10 | 8 | 7
CCS(=O)(=O)Nc1ccc(-c2nnc(SCC(=O)c3cccc(OC)c3)o2)cc1 | 6 | 1712 | 7 | . | . | 2 | . | . | .
Cc1c(C(=O)/C=C/c2cccs2)oc2ccc(F)cc12 | 28* | 2116* | 14 | . | . | 24 | 11 | 9 | 7
COc1ccccc1Nc1nc2ccccc2[nH]1 | 11 | 1580 | 8 | . | . | 27* | 8 | 7 | 4
CSc1ccc(-c2nc(CN3CCCCC3c3cccnc3)c(C)o2)cc1 (stereo not given) | 8 | 1458 | 2 | 1609 | 1624 | -1 | . | . | .
Cc1ccc(OCCCCNC2CCCCC2)c(C)c1 | 2 | 1521 | 6 | 1775 | 1682 | 3 | . | . | .
CC(C)c1ccccc1-n1c(SCC(=O)N2CCc3ccccc3C2)nc2ccccc2c1=O | 3 | 1633 | 10 | 1834 | 1635 | 2 | . | . | .
COC(=O)c1cc(Cl)c(NC(=O)c2cc3ccccc3o2)cc1OC | 97* | 3198* | 50* | . | . | 105* | 59* | 53* | 40*
CNCCCCOc1ccc(C(C)(C)C)cc1Cl | 4 | 1359 | 1 | 1725 | 1523 | 5 | . | . | .
CNC(=S)N1N=C(c2ccc(Br)cc2)CC1c1ccc(OC)cc1 (stereo not given) | 23* | 2412* | 18 | 2835* | 2788* | 21 | 37* | 30* | 21
COC(=O)c1cc(Cl)c(NC(=O)c2ccc(C(C)(C)C)cc2)cc1OC | 5 | 1607 | 8 | . | . | 20 | . | . | .
O=C(CSc1nnc(-c2cccs2)n1-c1ccccc1)Nc1ccccc1 | 46* | 1837 | 64* | . | . | 31* | 20 | 17 | 9
Cc1cc(-c2ccc(Cl)cc2)c(C#N)c(N)n1 | 19* | 1825 | 12 | . | . | 19 | 3 | 1 | 0
O=C(CCC1CCCN(C(=O)c2ccc3[nH]ccc3c2)C1)N1CCN(c2ccccn2)CC1 (stereo not given) | 6 | 1679 | 2 | 1800 | 1558 | 2 | . | . | .
Cc1ccc(S(=O)(=O)Nc2cnn(-c3ccccc3)c(=O)c2Cl)cc1 | 34* | 2289* | 39* | 3010* | 2439* | 28* | 47* | 35* | 28*
COc1ccc(-c2nnc(Nc3ccc(S(=O)(=O)Nc4nccs4)cc3)c3ccccc23)cc1 | 55* | 1729 | 18 | 2204 | 1895 | 47* | 35* | 25* | 24*
CC1CCCC(NC(=S)NC(=O)c2ccccc2Br)C1C (stereo not given) | -2 | 1443 | 3 | 1533 | 1365 | -5 | . | . | .
CC(C)(C)c1ccc(S(=O)(=O)N2CCCCC2)cc1 | 1 | 1476 | 3 | 2047 | 1530 | 3 | . | . | .
CC(=O)NC1=NC(=O)/C(=C/c2cc(C)n(-c3cccc(C(=O)O)c3)c2C)S1 | 0 | 1638 | 5 | 2073 | 1697 | 2 | . | . | .
CCCCn1c(NC(=O)c2ccccc2Cl)c(C#N)c2nc3ccccc3nc21 | 13 | 1951 | 22 | . | . | 23 | . | . | .
CCc1cc2c(=O)c(-c3nc(C)cs3)c(CCCC(=O)O)oc2cc1O | 4 | 1611 | 2 | 1835 | 1707 | 4 | . | . | .
COc1ccc(Br)cc1-c1nc(CCl)cs1 | 62* | 3230* | 62* | 3749* | 3363* | 42* | 59* | 43* | 41*
COc1ccc(-c2csc(N(CCCN(C)C)C(=O)c3cccs3)n2)cc1 | 2 | 1458 | 2 | 1918 | 1557 | 0 | . | . | .
COc1ccc(CCn2c(-c3ccc(Cl)cc3)n[nH]c2=S)cc1OC | 4 | 1399 | 5 | 1922 | 1596 | 8 | . | . | .
COc1ccc(S(=O)(=O)Nc2nccs2)cc1OC | 1 | 1549 | 7 | 1720 | 1568 | 1 | . | . | .
SMILES | PPARg SRC-1 ag | SRC2 TRFRET art | PPARg SRC2 recr | SRC1 TRFRET art | SRC3 TRFRET art | PPARg SRC3 recr | PPARg SRC2 conf | PPARg SRC1 conf | PPARg SRC3 ag
CCCCNS(=O)(=O)c1ccc2nc(-c3cccnc3)cc(C(=O)NCCCOCC)c2c1 | 2 | 1726 | -4 | 1987 | 1546 | 6 | . | . | .
CCc1ccc(NC(=O)CSCc2ccc(C(=O)O)cc2)cc1 | -1 | 1550 | -4 | 1647 | 1295 | -3 | . | . | .
ClCc1csc(-c2ccccc2Cl)n1 | 19 | 2108* | 25* | 2229 | 2168* | 17 | 28* | 22* | 17
Cc1nc2ncccn2c1-c1csc(Nc2ccc(N(C)C)cc2)n1 | 16 | 1937 | 24* | 2311 | 1862 | 11 | 15 | 9 | 7
Cc1nc2ncccn2c1-c1csc(Nc2ccccc2)n1 | 2 | 1514 | 5 | 1937 | 1596 | 2 | . | . | .
Fc1cccc(CSc2ncnc3c2oc2ccccc23)c1 | 36* | 2464* | 45* | . | . | 42* | 39* | 27* | 27*
Cc1ccc(NC(=O)CCn2c(=S)oc3ccccc32)cc1 | 22* | 1795 | 12 | 2071 | 1728 | 7 | 3 | -1 | 1
Cn1c(=O)cc(SCC(=O)NCC2CCCO2)c2ccc(Cl)cc21 (stereo not given) | 63* | 2967* | 90* | . | . | 112* | 43* | 28* | 29*
COc1ccc(N)c2c1C(=O)c1ccccc1C2=O | 23* | 1893 | 34* | 2519* | 2262* | 27* | 25* | 23* | 20
C=CCn1c(-c2csc(-c3ccc(OC)c(OC)c3)n2)n[nH]c1=S | 11 | 2116* | 23* | 2209 | 1975 | 13 | 20 | 15 | 14
COc1cccc(C2C(C(=O)c3cccs3)=C(O)C(=O)N2CCN(C)C)c1OC (stereo not given) | -2 | 1515 | 10 | . | . | 1 | . | . | .
CC1=CC(=O)c2c(O)ccc(O)c2C1=O | 8 | 1312 | -4 | 1650 | 1486 | -1 | . | . | .
Cc1ccccc1N1C(=O)CC(Sc2nnc(-c3ccccc3)o2)C1=O (stereo not given) | 42* | 1855 | 43* | . | . | 57* | 48* | 36* | 31*
Cc1cc(NS(=O)(=O)c2ccc(NC(=O)c3ccco3)cc2)no1 | 21* | 1513 | 5 | . | . | 15 | -1 | -4 | 0
COc1cc(/C=C(\C#N)C(=O)Nc2cccnc2)ccc1OC(C)C | 5 | 1425 | 4 | 1649 | 1579 | 0 | . | . | .
